Results filed as inconclusive are left out. The source made the active and inactive calls. How the source made its calls: active means hit-call score of the fitted dose curve at least 0.9, where 1 is the maximum; inconclusive means response in the unintended direction; inactive means score below 0.9.
Assay: Tanguay_ZF_120hpf_PE_legacy: (Legacy) Oregon State University Tanguay Lab 120 Hour Post-fertilization zebrafish Assay for Pericardial Edema (AID 2283640);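 on AC50: potency for increased incidence of pericardial edema versus DMSO baseline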
Procedure, shortened: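 Read-out is the presence or absence of pericardial edema at 120 hpf under brightfield, with gain of signal fitted against DMSO controls. Larvae (5D wild-type) were statically exposed at 28C with 0.64% final DMSO.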

SMILES	outcome	AC50
CNC(=O)N(C)c1nnc(C(C)(C)C)s1	inactive	
Clc1nc(Cl)nc(Nc2ccccc2Cl)n1	inactive	
Nc1cnn(-c2ccccc2)c(=O)c1Cl	inactive	
COP(=O)(OC)O/C(C)=C/C(=O)N(C)C	inactive	
CCNC(=O)NC(=O)C(C#N)=NOC		47 µM (active)
CC(C)=CC1C(C(=O)OCc2coc(Cc3ccccc3)c2)C1(C)C (centres undefined)	inactive	
CN/C(=N\[N+](=O)[O-])NCc1cnc(Cl)s1	inactive	
CN=C=S	inactive	
CC(C)Nc1nc(Cl)nc(NC(C)C)n1	inactive	
Cc1cnc(C2=NC(C)(C(C)C)C(=O)N2)c(C(=O)O)c1 (centres undefined)	inactive	
CCCC(=NOCC)C1=C(O)CC(CC(C)SCC)CC1=O (centres undefined)	inactive	
CCOP(=S)(OCC)Oc1nc(Cl)n(C(C)C)n1	inactive	
CCOc1cc(C(C)(C)C)ccc1C1COC(c2c(F)cccc2F)=N1 (centres undefined)	inactive	
N#CN=C1SCCN1Cc1ccc(Cl)nc1	inactive	
COC(=O)c1c(C(F)F)nc(C(F)(F)F)c(C2=NCCS2)c1CC(C)C	inactive	
O=P(O)(O)CCCl	inactive	
COc1cc(Cl)c(OC)cc1Cl	inactive	

SMILES	outcome	AC50
CC(C)C1(C)N=C(c2ncccc2C(=O)O)NC1=O (centres undefined)	inactive	
CC1(C)CON(Cc2ccccc2Cl)C1=O	inactive	
COC(=O)NC(=S)Nc1ccccc1NC(=S)NC(=O)OC		52.6 µM (active)
CCOc1nc(C(Cl)(Cl)Cl)ns1	inactive	
COCc1cnc(C2=NC(C)(C(C)C)C(=O)N2)c(C(=O)O)c1 (centres undefined)	inactive	
O=C(O)c1c(Cl)ccc2cc(Cl)cnc12	inactive	
CCC(C)n1c(=O)[nH]c(C)c(Br)c1=O (centres undefined)	inactive	
CCNP(=S)(OC)O/C(C)=C/C(=O)OC(C)C (centres undefined)	inactive	
Cc1cc(C)nc(Nc2ccccc2)n1	inactive	
COc1cc(OC)nc(NC(=O)NS(=O)(=O)c2ncccc2OCC(F)(F)F)n1	inactive	
CCN(CC)c1nc(C)cc(OP(=S)(OC)OC)n1	inactive	
CS(=O)(=O)c1cc(C(F)(F)F)ccc1C(=O)c1cnoc1C1CC1	inactive	
CCOc1nc(F)cc2nc(S(=O)(=O)Nc3c(Cl)cccc3Cl)nn12	inactive	
CCCCOCN(C(=O)CCl)c1c(CC)cccc1CC	inactive	
CNC(=O)Oc1cccc2ccccc12	inactive	
N#Cc1c(Cl)cccc1Cl	inactive	
Cc1nc(N(C)C)nc(OC(=O)N(C)C)c1C	inactive	

Reference: PubChem BioAssay (EPA / NIEHS)
